Among the data in the supplement of paper PMC4709259 are mean cell size and cell count values, retold here.

The subject of assay [1] is Jurkat. Nature of the assay: mean cell size (FSC-A) relative to DMSO control (fraction of control); higher = larger cells. The settings on record: 48 h. The method, boiled down: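 Jurkat cells seeded at 600 cells/µl were incubated 1 h, then exposed for 48h to the Enzo Screen-Well FDA Approved Drug Library v2.0 at 25µM in 0.9% (v/v) final DMSO. Drugs that cut counts below 20% of controls were diluted 10-fold and retested, down to 25nM. Cell count and mean cell size (forward scatter area) were read on an Accuri C6 flow cytometer, relative to solvent-only controls. Plates held 6-12 controls; values are means of 3 biological replicates.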

In assay [2] the test system is Jurkat. As to the kind of experiment: cell count relative to DMSO control (fraction of control); higher = more cells (less growth inhibition). The conditions noted are these: 48 h.

Where a name gives a salt, the structure may show the parent alone. ± gives the standard deviation.

For `C=CCN1C[C@H](C(=O)N(CCCN(C)C)C(=O)NCC)C[C@@H]2c3cccc4[nH]cc(c34)C[C@H]21` [Cabergoline] (concentration: 25 µM), the mean cell size in the assay with Jurkat [1] worked out at 0.889 ± 0.02. In addition, the cell count with Jurkat [2] was found to be 0.234 ± 0.08.

For `O=P1(NCCCl)OCCCN1CCCl` (stereo not given) [Ifosfamide] (concentration: 25 µM), in the assay on Jurkat [1], the mean cell size came out at 0.938 ± 0.026. In the assay with Jurkat [2], the cell count was 0.372 ± 0.12.

`CC1C=CC=CCCC=CC=CC=CC=CC(OC2OC(C)C(O)C(N)C2O)CC2OC(O)(CC(O)C(O)CCC(O)CC(O)CC(O)CC(=O)OC(C)C(C)C1O)CC(O)C2C(=O)O` (stereo not given) [Nystatin] (concentration: 25 µM): the mean cell size in the assay on Jurkat [1] amounted to 0.8944 ± 0.0084. The compound further returned a cell count with Jurkat [2] of 0.729 ± 0.11.

For the compound `O=C(O)CCCc1ccc(N(CCCl)CCCl)cc1` [Chlorambucil] (concentration: 250 nM), in the assay with Jurkat [1], the mean cell size was found to be 0.945 ± 0.019. The cell count in the assay on Jurkat [2] was 0.352 ± 0.089.

With `CN(C)[C@@H]1C(=O)C(C(N)=O)=C(O)[C@@]2(O)C(=O)C3=C(O)c4c(O)cccc4[C@@](C)(O)[C@H]3C[C@@H]12` [Tetracycline] (concentration: 25 µM), in the assay with Jurkat [1], the mean cell size was determined as 0.998 ± 0.064. Also, the cell count in the assay on Jurkat [2] amounted to 0.556 ± 0.046.

`CN(C)[C@@H]1C(=O)C(C(N)=O)=C(O)[C@@]2(O)C(=O)C3=C(O)c4c(O)cccc4[C@@](C)(O)[C@H]3[C@H](O)[C@@H]12` [Oxytetracycline·HCl] (concentration: 25 µM) displayed a mean cell size in the assay with Jurkat [1] of 0.894 ± 0.014. For the same compound, the cell count with Jurkat [2] came to 0.884 ± 0.1.

In the assay on Jurkat [1], `Cc1c(N)nc(C(CC(N)=O)NCC(N)C(N)=O)nc1C(=O)NC(C(=O)NC(C)C(O)C(C)C(=O)NC(C(=O)NCCc1nc(-c2nc(C(=O)NCCC[S+](C)C)cs2)cs1)C(C)O)C(O[C@@H]1O[C@@H](CO)[C@@H](O)[C@H](O)[C@@H]1O[C@H]1O[C@H](CO)[C@@H](O)[C@H](OC(N)=O)[C@@H]1O)c1cnc[nH]1` (stereo not given in full) [Bleomycin Sulfate] (concentration: 2.5 µM) displayed a mean cell size of 1.33 ± 0.048. Besides, the cell count with Jurkat [2] amounted to 0.297 ± 0.043.

Compound `N[C@@H]1C[C@H]1c1ccccc1.N[C@H]1C[C@@H]1c1ccccc1` [Tranylcypromine Hemisulfate] (concentration: 25 µM) had a mean cell size in the assay with Jurkat [1] of 0.926 ± 0.0078. For the same compound, in the assay with Jurkat [2], the cell count stood at 0.931 ± 0.063.

Consider `CC[C@@H](CO)NC(=O)[C@@H]1C=C2c3cccc4[nH]cc(c34)C[C@H]2N(C)C1` [Methylergonovine Maleate] (concentration: 25 µM), for which the mean cell size with Jurkat [1] was found to be 1.01 ± 0.016. In the assay with Jurkat [2], the cell count is 0.865 ± 0.15.

As for `O=C1CC[C@@]2(O)[C@H]3Cc4ccc(O)c5c4[C@@]2(CCN3CC2CC2)[C@H]1O5` [Naltrexone·HCl] (concentration: 2.5 µM), the mean cell size with Jurkat [1] is 0.985 ± 0.049. In the assay with Jurkat [2], the cell count is 0.399 ± 0.091.

Consider `Oc1ccc2c(c1)[C@@]13CCCC[C@@]1(O)[C@@H](C2)N(CC1CCC1)CC3` [Butorphanol-(+)-Tartrate (Schedule Iv)] (concentration: 25 µM), for which the mean cell size in the assay with Jurkat [1] was found to be 0.952 ± 0.049. The compound further gave a cell count with Jurkat [2] of 0.586 ± 0.075.

Consider `Cl[C@H]1[C@H](Cl)[C@@H](Cl)[C@@H](Cl)[C@H](Cl)[C@H]1Cl` [Lindane] (concentration: 25 µM), for which the mean cell size in the assay on Jurkat [1] stood at 0.981 ± 0.037. This compound also yielded a cell count with Jurkat [2] of 0.667 ± 0.091.

In the case of `O=C(O[C@H]1C[C@H]2CC[C@@H](C1)[N+]21CCCC1)C(O)(c1ccccc1)c1ccccc1` [Trospium Chloride] (concentration: 25 µM), the mean cell size in the assay with Jurkat [1] was found to be 1.07 ± 0.049. In the assay on Jurkat [2], this compound returned a cell count of 0.982 ± 0.079.

For the compound `COc1ccc(C(CN(C)C)C2(O)CCCCC2)cc1` (stereo not given) [Venlafaxine·HCl] (concentration: 25 µM), in the assay on Jurkat [1], the mean cell size came to 0.987 ± 0.021. The same compound gave a cell count in the assay with Jurkat [2] of 0.498 ± 0.12.

Compound `COc1cc([C@@H]2c3cc4c(cc3[C@H](O)[C@H]3COC(=O)[C@H]23)OCO4)cc(OC)c1OC` [Podofilox] (concentration: 25 nM) had a mean cell size in the assay with Jurkat [1] of 0.863 ± 0.026. In the assay with Jurkat [2], the cell count was determined as 0.0355 ± 0.018.

In the assay with Jurkat [1], `COc1cc2c(c(OC)c1OC)-c1ccc(OC)c(=O)cc1[C@@H](NC(C)=O)CC2` [Colchicine] (concentration: 25 nM) gave a mean cell size of 0.967 ± 0.026. For the same compound, in the assay with Jurkat [2], the cell count turned out to be 0.071 ± 0.007.

With `Oc1ccc2c3c1O[C@H]1[C@@H](O)CC[C@@]4(O)[C@@H](C2)N(CC2CCC2)CC[C@]314` [Nalbuphine·HCl Dihydrate] (concentration: 25 µM), the mean cell size with Jurkat [1] amounted to 0.955 ± 0.048. The compound further gave a cell count in the assay with Jurkat [2] of 0.995 ± 0.17.

In turn, `CN1C[C@H](C(=O)N[C@]2(C)O[C@@]3(O)[C@@H]4CCCN4C(=O)[C@H](Cc4ccccc4)N3C2=O)C=C2c3cccc4[nH]cc(c34)C[C@H]21` [Ergotamine Tartrate] (concentration: 25 µM) showed a mean cell size in the assay on Jurkat [1] of 1.07 ± 0.054. Also, the cell count in the assay with Jurkat [2] was found to be 0.745 ± 0.057.

`CCN(C(C)=O)c1cccc(-c2ccnc3c(C#N)cnn23)c1` [Zaleplon] (concentration: 25 µM): in the assay on Jurkat [1], the mean cell size came out at 1 ± 0.059. For the same compound, the cell count in the assay on Jurkat [2] came to 0.664 ± 0.14.

With `O=C1Nc2ccc(Cl)cc2C(c2ccccc2Cl)=NC1O` (stereo not given) [Lorazepam] (concentration: 25 µM), the mean cell size with Jurkat [1] turned out to be 0.927 ± 0.03. The compound also had a cell count in the assay with Jurkat [2] of 0.912 ± 0.056.

`NCCCNCCSP(=O)(O)O` [Amifostine] (concentration: 25 µM) yielded a mean cell size in the assay on Jurkat [1] of 0.95 ± 0.036. Moreover, in the assay with Jurkat [2], the cell count is 0.8 ± 0.12.

`CC(C)N(CCC(C(N)=O)(c1ccccc1)c1ccccn1)C(C)C` (stereo not given) [Disopyramide] (concentration: 25 µM): the mean cell size in the assay on Jurkat [1] came to 0.985 ± 0.041. In the assay on Jurkat [2], this compound registered a cell count of 0.733 ± 0.14.

In turn, `CN1C[C@H](C(=O)N[C@]2(C)O[C@@]3(O)[C@@H]4CCCN4C(=O)[C@H](Cc4ccccc4)N3C2=O)C[C@@H]2c3cccc4[nH]cc(c34)C[C@H]21` [Dihydroergotamine Mesylate] (concentration: 25 µM) yielded a mean cell size in the assay with Jurkat [1] of 1 ± 0.027. In the assay with Jurkat [2], this compound showed a cell count of 0.297 ± 0.092.

`COc1cc2c(cc1OC)C1CC(=O)C(CC(C)C)CN1CC2` (stereo not given) [Tetrabenazine] (concentration: 25 µM) registered a mean cell size with Jurkat [1] of 0.921 ± 0.031. For the same compound, the cell count with Jurkat [2] was found to be 0.833 ± 0.093.

Consider `CN1C(=O)CC(=O)N(c2ccccc2)c2cc(Cl)ccc21` [Clobazam] (concentration: 25 µM), for which the mean cell size in the assay with Jurkat [1] worked out at 0.984 ± 0.032. The cell count in the assay with Jurkat [2] amounted to 0.64 ± 0.12.
